Experiment in all cases: NCI-60 one-dose screen, 48 h (100 = growth as untreated, 0 = no growth, -100 = all killed)
Common to all, as to conditions: 10 µM unless noted

The subject of test [1] is SR leukemia.
The subject of test [2] is RPMI-8226 leukemia.
Test [3] has as its system OVCAR-8 ovarian.
Test [4] deals with OVCAR-5 ovarian.
Test [5] concerns OVCAR-4 ovarian.
Test [6] deals with SK-OV-3 ovarian.
Test [7] has as its system IGROV1 ovarian.
The subject of test [8] is OVCAR-3 ovarian.
Test [9] deals with HS 578T breast.
The subject of test [10] is NCI/ADR-RES ovarian.

Among the data in PubChem BioAssay (NCI) are growth values, retold here.

Compounds without any hit were thinned out: in the full panel of roughly 83,000, 20% have a hit.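 Negative percent growth values reflect cell death: -40 means 40% of the cells present at the start died, and -100 means all died.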 Unmarked numbers belong to inactive results. The source made the active and inactive calls. Rule for the calls: active = growth percent below 10; inactive = the rest.

Take `COc1ccc(/C=C/C(=O)c2ccc(Nc3nc(Nc4ccc(F)cc4)nc(Nc4ccc(Cl)cc4)n3)cc2)cc1`: the growth in [1] was -2.35% (active); in test [2], 58.5%; in test [3] it was 97.1%; in test [4], 111%; in test [5], 98%; in test [6], 122%. The growth in test [7] was 81.2%; in [8] it was 113%; in test [9], 101%; in [10] it was 92.4%.
For `C[C@@H]1CC[C@@]2(OC1)O[C@H]1C[C@H]3[C@@H]4CC=C5C[C@@H](O[C@@H]6O[C@H](CO)[C@@H](O[C@@H]7O[C@@H](CO)[C@H](O)[C@H]7O)[C@H](O)[C@H]6O[C@@H]6O[C@@H](C)[C@H](O)[C@@H](O)[C@H]6O)CC[C@]5(C)[C@H]4CC[C@]3(C)[C@H]1[C@@H]2C`, the growth in [1] was -58.5% (active); in test [2], -60.1% (active); in test [3], -91.2% (active); in test [4], -87.7% (active); in [5], -90% (active); in [6] it was -36.4% (active). The growth in test [7] was -84.2% (active); in [8], -90.2% (active); in [9], -47.9% (active); in test [10] it was -85.6% (active).
Regarding `COc1ccc2c(O)c(/C=C3\N=Nc4ccccc43)oc2c1C[C@H]1CCNC[C@H]1F`, the growth in [1] is -23.4% (active); in test [2] it was 60.4%; in test [3] it was 61%; in test [4], 35.4%; in test [5] it was 57.6%; in test [6] it was 69%. The growth in test [7] is 62.7%; in [8], 66.4%; in [9] it was 54.7%; in test [10], 82.4%.
In the case of `C=CC(=O)N1CCN(c2ccc3cccc(NC(=O)c4cnc(C)cn4)c3n2)CC1`, the growth in test [1] was 9.43% (active); in [2], 43.3%; in [3], 27.2%; in test [4] it was 71.5%; in test [5], 43.7%; in test [6] it was 11.1%. Besides, the growth in test [7] was 9.7% (active); in test [8], 43.5%; in test [9], 34.3%; in test [10], 30.9%.
Consider `CC1CN=C(c2cccc(-c3ccc(-c4ccccc4)o3)c2)N1` (stereo not given), for which the growth in test [1] was -9.42% (active); in test [2], -26.3% (active); in test [3], 33.7%; in test [4] it was -5.49% (active); in [5] it was 43.1%; in test [6], 18.4%. The growth in test [7] is 31%; in [8], 10.6%; in test [9], 17.4%; in test [10], 28.3%.
As to `COc1cc(/C=C/c2cc(/C=C/c3ccc(O)c(OC)c3)n(C(=O)Nc3ccc(F)cc3)n2)ccc1O`, the growth was 2.53% (active) in test [1]; 3.32% (active) in test [2]; 0.475% (active) in test [3]; 31.3% in [4]; 35.5% in test [5]; -18.7% (active) in [6]. The growth in test [7] is 17.4%; in [8], 3.89% (active); in [9] it was 20%; in test [10] it was 27.9%.
On to `C=CC(=O)NCCOc1cccc(Nc2cc(NCCCNC(=O)C3CCC3)c(Br)cn2)c1`, for which the growth in test [1] is -10.1% (active); in test [2], -22.8% (active); in [3] it was 4.84% (active); in test [4] it was 2.75% (active); in test [5], -20.6% (active); in test [6] it was -54.4% (active). Further, the growth was 2.28% (active) in test [7], -25.5% (active) in [8], -18.4% (active) in test [9] and 39.5% in test [10].
As to `COc1cccc(C(=O)OCC(O)C(=O)NC23CC4CC(CC(C4)C2)C3)c1` (stereo not given), the growth in test [1] was 88.9%; in test [2] it was 101%; in test [3], 95.3%; in [4], 100%; in test [5], 99.4%; in test [6] it was 99.5%. The growth in test [7] is 104%; in test [8] it was 111%; in [9], 98.8%; in test [10], 95.2%.
`COc1ccc(/C(C)=C(\c2ccc(Cl)cc2)c2ccc(OCCN3CCCC3)cc2)cc1`: the growth in [1] is -21.6% (active); in [2], -20.3% (active); in [3], 51.6%; in [4], 64.7%; in test [5], 63.5%; in test [6], 82.9%. For the same molecule, the growth in test [7] is 48.9%; in test [8], 63.7%; in test [9], 51.5%; in test [10] it was 70.6%.
Regarding `C=C(CN1CC=CCC1)[C@@H]1CC[C@]2(CO)CC[C@]3(C)[C@H](CC[C@@H]4[C@@]5(C)CC[C@H](O)C(C)(C)[C@@H]5CC[C@]43C)[C@@H]12`, the growth was 76.9% in [1]; 88% in test [2]; 101% in [3]; 109% in test [4]; 92.8% in test [5]; 107% in [6]. In addition, the growth is 107% in test [7], 102% in [8], 95.3% in [9] and 90.1% in [10].
Take `CN1CCN(c2ccc(NC(=O)c3cncnc3Nc3ccc4c(ccn4Cc4cccc(F)c4)c3)cc2)CC1`: the growth in test [1] is 10.9%; in [2], 46.1%; in test [3] it was 34.9%; in test [4], 65.5%; in [5], 66.2%; in [6], 97.4%. For the same molecule, the growth in test [7] is 77.1%; in [8], 80.8%; in [9], 68.3%; in [10], 75.8%.
As to `Cc1ccccc1OCC(O)COc1ccccc1C`, the growth in test [1] was 114%; in test [2] it was 107%; in [3] it was 91.1%; in test [4], 103%; in [5] it was 104%; in test [6] it was 108%. In addition, the growth was 85.1% in [7], 114% in test [8], 117% in test [9] and 111% in test [10].
